# Source: paper PMC7862700, “An all-to-all approach to the identification of sequence-specific readers for epigenetic DNA modifications on cytosine”
# Legend:
# Assay in all cases: DAPPL (digital affinity profiling via proximity ligation, sequencing); 10 mM Tris-HCl pH 7.5, 50 mM NaCl, 1 mM DTT, 4% glycerol, room temperature, 30 min; GST-TFs on glutathione beads, 16-mer random dsDNA library, 0.1% formaldehyde crosslink after washing; high values mean tight binding
# [1] = biological target: T1, FLI1 (Homo sapiens, UniProt Q01543 1-452); conditions: protein: recombinant; tags: N-terminal GST; dsDNA, one strand shown
# T1 sequence: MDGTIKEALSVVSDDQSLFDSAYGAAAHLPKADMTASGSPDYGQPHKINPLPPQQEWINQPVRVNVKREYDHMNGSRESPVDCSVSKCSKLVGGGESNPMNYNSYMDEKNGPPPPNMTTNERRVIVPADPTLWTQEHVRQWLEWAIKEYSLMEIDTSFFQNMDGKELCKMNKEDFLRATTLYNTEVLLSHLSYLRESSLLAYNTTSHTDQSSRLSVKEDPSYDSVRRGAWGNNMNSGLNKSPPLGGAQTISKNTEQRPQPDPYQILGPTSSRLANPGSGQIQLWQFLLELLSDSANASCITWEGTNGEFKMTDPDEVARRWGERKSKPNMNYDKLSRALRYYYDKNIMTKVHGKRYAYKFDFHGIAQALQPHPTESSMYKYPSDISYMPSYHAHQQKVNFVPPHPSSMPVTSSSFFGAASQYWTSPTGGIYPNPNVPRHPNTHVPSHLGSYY
# How it was run: (§1)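 The binding signal reported is, for every hexamer, its read frequency for a factor over its read frequency for the tag-only sample. Reads came from pools of yeast-expressed, GST-fused human transcription factors on glutathione beads, barcoded with DNA and mixed with that sample, which were incubated with 200 nmole of a random double-stranded 16-mer DNA library in Tris/NaCl/DTT/glycerol buffer at room temperature for 30 min. After washing, the pools were crosslinked with 0.1% formaldehyde, proximity-ligated with BsaI/T4 ligase for 1 h at 37 °C, PCR-amplified and sequenced on an Illumina NextSeq500.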
# [2] = biological target: T2, ELK1 (Homo sapiens, UniProt P19419 1-428); conditions: protein: recombinant; tags: N-terminal GST; dsDNA, one strand shown
# T2 sequence: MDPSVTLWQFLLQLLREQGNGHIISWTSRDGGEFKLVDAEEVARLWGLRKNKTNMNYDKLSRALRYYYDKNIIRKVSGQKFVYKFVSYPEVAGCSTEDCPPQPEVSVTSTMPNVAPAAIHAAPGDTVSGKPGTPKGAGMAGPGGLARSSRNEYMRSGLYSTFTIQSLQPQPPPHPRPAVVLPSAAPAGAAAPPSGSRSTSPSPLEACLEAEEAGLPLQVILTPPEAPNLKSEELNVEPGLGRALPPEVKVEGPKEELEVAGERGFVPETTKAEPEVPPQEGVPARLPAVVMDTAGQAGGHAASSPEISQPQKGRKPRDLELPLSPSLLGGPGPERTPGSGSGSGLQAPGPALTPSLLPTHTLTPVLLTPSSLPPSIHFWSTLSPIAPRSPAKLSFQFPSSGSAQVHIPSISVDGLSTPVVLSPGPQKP
# How it was run: as §1
# [3] = biological target: T3, GABPA (Homo sapiens, UniProt Q06546 1-454); conditions: protein: recombinant; tags: N-terminal GST; dsDNA, one strand shown
# T3 sequence: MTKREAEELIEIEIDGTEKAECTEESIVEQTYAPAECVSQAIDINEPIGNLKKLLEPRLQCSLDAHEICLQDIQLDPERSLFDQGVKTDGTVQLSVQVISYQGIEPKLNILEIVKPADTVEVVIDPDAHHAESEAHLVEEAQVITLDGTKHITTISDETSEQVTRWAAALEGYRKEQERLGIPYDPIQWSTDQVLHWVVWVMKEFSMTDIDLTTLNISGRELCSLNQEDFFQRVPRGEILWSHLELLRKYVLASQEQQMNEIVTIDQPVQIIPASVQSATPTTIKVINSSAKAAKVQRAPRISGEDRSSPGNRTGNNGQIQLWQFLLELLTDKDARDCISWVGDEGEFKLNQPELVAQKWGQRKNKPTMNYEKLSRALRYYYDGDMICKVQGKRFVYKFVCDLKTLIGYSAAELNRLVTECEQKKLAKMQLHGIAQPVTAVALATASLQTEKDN
# How it was run: as §1
# [4] = biological target: T4, ERG (Homo sapiens, UniProt P11308 1-479); conditions: protein: recombinant; tags: N-terminal GST; dsDNA, one strand shown
# T4 sequence: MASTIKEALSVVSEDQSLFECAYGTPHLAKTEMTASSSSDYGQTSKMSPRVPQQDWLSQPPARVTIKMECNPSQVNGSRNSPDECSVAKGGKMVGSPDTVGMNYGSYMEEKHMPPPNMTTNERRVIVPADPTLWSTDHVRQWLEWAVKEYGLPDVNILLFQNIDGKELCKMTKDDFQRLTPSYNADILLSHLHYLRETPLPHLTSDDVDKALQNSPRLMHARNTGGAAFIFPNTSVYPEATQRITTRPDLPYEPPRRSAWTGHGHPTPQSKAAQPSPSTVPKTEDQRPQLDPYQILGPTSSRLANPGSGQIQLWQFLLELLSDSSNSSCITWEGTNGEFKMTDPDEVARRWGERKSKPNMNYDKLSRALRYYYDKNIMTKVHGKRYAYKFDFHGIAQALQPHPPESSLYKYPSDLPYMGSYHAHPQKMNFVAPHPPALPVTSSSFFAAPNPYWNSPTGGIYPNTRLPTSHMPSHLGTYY
# How it was run: as §1
# [5] = biological target: ELF1 (Homo sapiens, UniProt P32519 1-619); conditions: protein: recombinant; tags: N-terminal GST; dsDNA, one strand shown
# How it was run: as §1
# [6] = biological target: T5, EHF (Homo sapiens, UniProt Q9NZC4 1-300); conditions: protein: recombinant; tags: N-terminal GST; dsDNA, one strand shown
# T5 sequence: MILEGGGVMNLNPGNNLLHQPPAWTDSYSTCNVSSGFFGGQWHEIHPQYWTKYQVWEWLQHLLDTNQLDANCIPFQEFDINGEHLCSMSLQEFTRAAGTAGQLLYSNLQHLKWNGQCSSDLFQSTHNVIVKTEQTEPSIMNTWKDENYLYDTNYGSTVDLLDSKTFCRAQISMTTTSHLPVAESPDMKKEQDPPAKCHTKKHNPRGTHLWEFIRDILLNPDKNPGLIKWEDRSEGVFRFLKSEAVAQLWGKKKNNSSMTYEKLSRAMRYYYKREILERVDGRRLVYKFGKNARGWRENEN
# How it was run: as §1
# [7] = biological target: SPI1 (Homo sapiens, UniProt P17947 1-270); conditions: protein: recombinant; tags: N-terminal GST; dsDNA, one strand shown
# How it was run: as §1
# [8] = biological target: T6, ELK3 (Homo sapiens, UniProt P41970 1-407); conditions: protein: recombinant; tags: N-terminal GST; dsDNA, one strand shown
# T6 sequence: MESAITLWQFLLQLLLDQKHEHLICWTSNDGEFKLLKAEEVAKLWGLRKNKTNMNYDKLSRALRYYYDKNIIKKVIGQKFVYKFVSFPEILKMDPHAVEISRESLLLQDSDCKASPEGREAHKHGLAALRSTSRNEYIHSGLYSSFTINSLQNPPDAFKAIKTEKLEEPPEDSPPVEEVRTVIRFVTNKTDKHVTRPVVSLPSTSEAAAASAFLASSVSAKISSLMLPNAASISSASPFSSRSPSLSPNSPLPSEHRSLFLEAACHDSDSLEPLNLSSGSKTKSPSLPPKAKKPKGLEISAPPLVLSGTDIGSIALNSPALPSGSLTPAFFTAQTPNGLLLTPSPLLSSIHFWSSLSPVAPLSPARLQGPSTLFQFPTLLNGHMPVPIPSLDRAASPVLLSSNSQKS
# How it was run: as §1
# [9] = biological target: T7, FEV (Homo sapiens, UniProt Q99581 1-238); conditions: protein: recombinant; tags: N-terminal GST; dsDNA, one strand shown
# T7 sequence: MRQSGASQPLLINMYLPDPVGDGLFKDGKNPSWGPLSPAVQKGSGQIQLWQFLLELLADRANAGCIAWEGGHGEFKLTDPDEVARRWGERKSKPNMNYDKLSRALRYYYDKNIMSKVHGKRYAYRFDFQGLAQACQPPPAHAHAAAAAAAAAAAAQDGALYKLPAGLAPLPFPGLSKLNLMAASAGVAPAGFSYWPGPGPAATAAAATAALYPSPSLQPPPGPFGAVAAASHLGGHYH
# How it was run: as §1
# [10] = biological target: ETV5 (Homo sapiens, UniProt P41161 1-510); conditions: protein: recombinant; tags: N-terminal GST; dsDNA, one strand shown
# How it was run: as §1
# [11] = biological target: HSF1 (Homo sapiens, UniProt Q00613 1-529); conditions: protein: recombinant; tags: N-terminal GST; chain copies: 3; dsDNA, one strand shown
# How it was run: as §1
# [12] = biological target: ELF4 (Homo sapiens, UniProt Q99607 1-663); conditions: protein: recombinant; tags: N-terminal GST; dsDNA, one strand shown
# How it was run: as §1
# [13] = biological target: T8, ETV2 (Homo sapiens, UniProt O00321 1-342); conditions: protein: recombinant; tags: N-terminal GST; dsDNA, one strand shown
# T8 sequence: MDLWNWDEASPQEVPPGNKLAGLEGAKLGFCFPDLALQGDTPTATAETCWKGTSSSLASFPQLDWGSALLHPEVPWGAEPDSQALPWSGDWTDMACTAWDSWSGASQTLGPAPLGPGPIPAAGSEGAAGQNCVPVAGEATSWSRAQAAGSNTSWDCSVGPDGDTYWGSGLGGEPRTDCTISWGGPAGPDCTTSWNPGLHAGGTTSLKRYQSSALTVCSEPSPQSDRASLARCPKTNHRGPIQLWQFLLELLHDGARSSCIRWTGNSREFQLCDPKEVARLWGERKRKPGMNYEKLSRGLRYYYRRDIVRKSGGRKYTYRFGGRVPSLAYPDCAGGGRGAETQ
# How it was run: as §1
# [14] = biological target: CRX (Homo sapiens, UniProt O43186 1-299); conditions: protein: recombinant; tags: N-terminal GST; dsDNA, one strand shown
# How it was run: as §1
# [15] = biological target: ETV1 (Homo sapiens, UniProt P50549 1-477); conditions: protein: recombinant; tags: N-terminal GST; dsDNA, one strand shown
# How it was run: as §1
# Chain of ELF1 (P32519 whole entry): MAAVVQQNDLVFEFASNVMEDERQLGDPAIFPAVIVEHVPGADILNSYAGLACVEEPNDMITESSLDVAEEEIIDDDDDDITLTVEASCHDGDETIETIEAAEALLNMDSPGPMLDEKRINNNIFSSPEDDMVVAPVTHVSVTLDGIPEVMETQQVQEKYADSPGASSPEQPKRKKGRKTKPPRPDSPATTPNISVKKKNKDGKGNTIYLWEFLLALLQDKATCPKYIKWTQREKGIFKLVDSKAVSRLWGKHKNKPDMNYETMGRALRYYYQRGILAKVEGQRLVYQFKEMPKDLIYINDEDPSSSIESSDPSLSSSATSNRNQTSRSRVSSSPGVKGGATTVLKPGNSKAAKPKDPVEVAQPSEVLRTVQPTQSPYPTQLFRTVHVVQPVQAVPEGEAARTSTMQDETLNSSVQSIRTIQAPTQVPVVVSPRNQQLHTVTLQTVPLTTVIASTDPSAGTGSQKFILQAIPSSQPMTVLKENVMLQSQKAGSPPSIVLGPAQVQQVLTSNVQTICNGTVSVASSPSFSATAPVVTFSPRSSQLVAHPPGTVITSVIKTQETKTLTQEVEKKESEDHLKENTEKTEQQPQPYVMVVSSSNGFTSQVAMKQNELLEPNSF
# Chain of ETV1 (P50549 whole entry): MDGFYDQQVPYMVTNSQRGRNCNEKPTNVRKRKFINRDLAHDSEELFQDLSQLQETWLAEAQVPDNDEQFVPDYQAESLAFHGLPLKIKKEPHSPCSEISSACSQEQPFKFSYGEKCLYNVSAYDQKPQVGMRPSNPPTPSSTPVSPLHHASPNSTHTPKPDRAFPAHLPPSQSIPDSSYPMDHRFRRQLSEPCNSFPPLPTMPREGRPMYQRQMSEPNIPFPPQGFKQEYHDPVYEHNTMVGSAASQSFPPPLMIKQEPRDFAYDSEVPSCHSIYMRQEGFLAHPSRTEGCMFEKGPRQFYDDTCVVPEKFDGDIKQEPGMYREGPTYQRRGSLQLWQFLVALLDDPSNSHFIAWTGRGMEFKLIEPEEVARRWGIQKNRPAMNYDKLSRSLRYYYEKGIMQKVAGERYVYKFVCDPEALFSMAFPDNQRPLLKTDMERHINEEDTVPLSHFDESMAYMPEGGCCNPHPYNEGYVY
# Chain of ELF4 (Q99607 whole entry): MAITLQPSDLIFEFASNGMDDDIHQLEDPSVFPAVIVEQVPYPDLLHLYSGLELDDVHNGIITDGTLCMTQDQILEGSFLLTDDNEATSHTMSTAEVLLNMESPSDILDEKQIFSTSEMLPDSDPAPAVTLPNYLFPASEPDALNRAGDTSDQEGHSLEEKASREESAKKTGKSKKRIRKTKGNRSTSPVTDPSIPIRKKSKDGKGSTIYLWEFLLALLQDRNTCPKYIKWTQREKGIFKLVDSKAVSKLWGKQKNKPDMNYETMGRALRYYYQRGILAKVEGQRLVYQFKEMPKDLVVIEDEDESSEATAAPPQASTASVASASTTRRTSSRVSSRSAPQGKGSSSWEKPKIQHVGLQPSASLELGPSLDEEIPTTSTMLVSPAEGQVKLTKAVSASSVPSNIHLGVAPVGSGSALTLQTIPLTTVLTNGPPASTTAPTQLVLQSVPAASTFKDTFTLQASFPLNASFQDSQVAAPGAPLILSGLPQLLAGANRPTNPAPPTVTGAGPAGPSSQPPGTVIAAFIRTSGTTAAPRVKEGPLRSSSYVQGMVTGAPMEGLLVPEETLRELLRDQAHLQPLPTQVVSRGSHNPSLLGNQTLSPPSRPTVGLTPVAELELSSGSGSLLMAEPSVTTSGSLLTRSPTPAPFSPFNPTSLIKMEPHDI
# Chain of ETV5 (P41161 whole entry): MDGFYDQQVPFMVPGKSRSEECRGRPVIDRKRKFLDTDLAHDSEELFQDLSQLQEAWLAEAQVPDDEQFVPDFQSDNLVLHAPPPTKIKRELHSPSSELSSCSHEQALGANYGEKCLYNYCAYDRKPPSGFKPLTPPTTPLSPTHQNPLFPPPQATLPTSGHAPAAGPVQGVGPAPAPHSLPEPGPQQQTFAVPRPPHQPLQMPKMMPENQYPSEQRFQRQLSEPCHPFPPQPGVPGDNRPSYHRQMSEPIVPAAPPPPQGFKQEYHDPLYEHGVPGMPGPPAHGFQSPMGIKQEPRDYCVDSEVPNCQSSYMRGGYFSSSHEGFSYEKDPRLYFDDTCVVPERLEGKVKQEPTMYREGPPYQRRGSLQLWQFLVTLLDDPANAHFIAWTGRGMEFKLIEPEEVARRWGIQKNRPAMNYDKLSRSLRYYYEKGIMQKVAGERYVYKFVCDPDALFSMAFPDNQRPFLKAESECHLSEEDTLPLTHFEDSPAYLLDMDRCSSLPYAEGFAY
# Chain of HSF1 (Q00613 whole entry): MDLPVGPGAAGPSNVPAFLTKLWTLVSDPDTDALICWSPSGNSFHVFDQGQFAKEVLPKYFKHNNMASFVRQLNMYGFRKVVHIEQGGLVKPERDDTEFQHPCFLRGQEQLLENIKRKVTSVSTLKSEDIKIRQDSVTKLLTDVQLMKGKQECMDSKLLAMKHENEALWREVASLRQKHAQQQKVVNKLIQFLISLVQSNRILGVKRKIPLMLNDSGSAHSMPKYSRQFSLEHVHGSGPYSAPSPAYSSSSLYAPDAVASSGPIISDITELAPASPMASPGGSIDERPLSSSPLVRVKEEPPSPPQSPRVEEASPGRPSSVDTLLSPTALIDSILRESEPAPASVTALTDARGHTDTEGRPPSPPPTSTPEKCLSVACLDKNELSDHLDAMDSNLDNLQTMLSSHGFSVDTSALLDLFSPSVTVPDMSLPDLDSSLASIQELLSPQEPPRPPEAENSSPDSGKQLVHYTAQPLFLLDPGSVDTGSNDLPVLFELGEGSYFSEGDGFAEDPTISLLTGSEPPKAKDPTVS
# Chain of CRX (O43186 whole entry): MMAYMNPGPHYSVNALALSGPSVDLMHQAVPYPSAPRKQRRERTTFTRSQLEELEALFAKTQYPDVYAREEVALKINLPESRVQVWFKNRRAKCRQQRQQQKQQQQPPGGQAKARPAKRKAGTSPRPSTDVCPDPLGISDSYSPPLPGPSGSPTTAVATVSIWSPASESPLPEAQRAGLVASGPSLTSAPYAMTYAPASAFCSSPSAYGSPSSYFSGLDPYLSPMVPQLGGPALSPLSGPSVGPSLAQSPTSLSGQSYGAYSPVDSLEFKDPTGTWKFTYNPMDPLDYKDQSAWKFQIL
sequence,measurement,setting,value
TTGCGC,binding signal,[1],"1.23 fold enrichment (6-mer frequency, TF over GST control)"
same,binding signal,[2],"1.17 fold enrichment (6-mer frequency, TF over GST control)"
same,binding signal,[3],"1.1 fold enrichment (6-mer frequency, TF over GST control)"
same,binding signal,[4],"1.02 fold enrichment (6-mer frequency, TF over GST control)"
same,binding signal,[5],"1.1 fold enrichment (6-mer frequency, TF over GST control)"
same,binding signal,[6],"1.12 fold enrichment (6-mer frequency, TF over GST control)"
same,binding signal,[7],"1.06 fold enrichment (6-mer frequency, TF over GST control)"
same,binding signal,[8],"1.04 fold enrichment (6-mer frequency, TF over GST control)"
same,binding signal,[9],"1.05 fold enrichment (6-mer frequency, TF over GST control)"
same,binding signal,[10],"1.11 fold enrichment (6-mer frequency, TF over GST control)"
same,binding signal,[11],"1.05 fold enrichment (6-mer frequency, TF over GST control)"
same,binding signal,[12],"1.06 fold enrichment (6-mer frequency, TF over GST control)"
same,binding signal,[13],"1.11 fold enrichment (6-mer frequency, TF over GST control)"
same,binding signal,[14],"1.05 fold enrichment (6-mer frequency, TF over GST control)"
same,binding signal,[15],"1.16 fold enrichment (6-mer frequency, TF over GST control)"
